# About 83,000 compounds went through this panel and 20% of them were active in at least one assay; those are over-represented in the sample as a whole.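 How to read the values: 0–100, growth inhibition (40 = 60% inhibited); 0, no net growth; -100 to 0, cell death (-40 = 40% of starting cells died; -100 = all dead).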 Unmarked numbers belong to inactive results. Calls of active or inactive are those of the source. How the source made its calls: active means growth percent below 10; inactive means the rest.
# System: KM12 colon
# Assay: NCI-60 one-dose screen, 48 h (100 = growth as untreated, 0 = no growth, -100 = all killed)
# Conditions: 10 µM
row,Structure (SMILES),growth
1,Nc1ccc(Sc2ccc3c4c2cccc4c(=O)n2c4ccccc4nc32)cc1,73.6%
2,O=C(c1ccccc1)C(Sc1ccccc1)c1ccccc1 (stereo not drawn),99.5%
3,O=NN(CCCl)C(=O)Nc1ccc(NC(=O)N(CCCl)N=O)cc1,103%
4,Nc1nc(SCC#CCCl)c2[nH]cnc2n1,60.6%
5,NC(=O)C12C(=O)NC(=O)C1(C(=O)O)C21CCCC1 (stereo not drawn),113%
6,C=C[C@]1(C)C=C2C(=O)[C@@]3(O)OC(=O)[C@@]4(CCCC(C)(C)[C@H]34)[C@@]2(O)CC1,8.33% (active)
7,CCCn1c(=O)c2c(nc(-c3cccc(OCCCCl)c3)n2C)n(CCC)c1=O,76.2%
8,CCCCCCCC/C=C/CCCCCCCCC1=NCCN1CCO,62.5%
9,COc1ccc(CSc2nc3cc(OC)c(OC)cc3c(=O)n2-c2ccc(OC)cc2OC)cc1,78.1%
10,Cc1ccccc1C1=N[C@@H](Cc2ccccc2)C(=O)c2c(nc3ccccn23)N1,108%
11,COc1ccc(-c2ccccc2)cc1C(=O)c1ccc(-c2ccccc2)cc1,48.5%
12,C/C=C\COc1cc(C)c(Cl)cc1Cl,109%
13,CC(C)C[C@H](NC(=O)CCn1ccc2ccccc2c1=O)B(O)O,68.8%
14,COc1ccc(-c2[nH]ncc2/C=C/c2cc(C(F)(F)F)[nH]c(=O)n2)cc1,103%
15,c1ccc(COCC[P+](c2ccccc2)(c2ccccc2)c2ccccc2)cc1,6.34% (active)
16,CC(=O)Oc1c(C)c(C)c2c(c1C)CCC(C)(CC(=O)OCCCCCCCCCCC[P+](c1ccccc1)(c1ccccc1)c1ccccc1)O2 (stereo not drawn),-71.3% (active)
17,COc1cc(-c2nc3ccc(C)cc3[nH]2)ccc1OCc1nnc(-c2ccc(CC(C)C)cc2)o1,97.5%
18,N#Cc1c(-c2ccccc2)nc(SCC(=O)N2CCOCC2)[nH]c1=O,114%
19,Brc1ccc(-c2cn3ccnc3c(-c3ccc(Br)cc3)n2)cc1,34.6%

row,Structure (SMILES),growth
1,COc1cc(C2=Nc3c/c(=C\c4c(O)[nH]c5ccc(Cl)cc45)ccc3=N2)cc(OC)c1OC,5.27% (active)
2,COc1cc(CSc2nc3ccc(Cl)cc3c(=O)n2-c2ccccc2)cc(OC)c1OC,49.8%
3,O=S(=O)(O)C1(O)CCCCC1,82.9%
4,CCc1cc2n(n1)-c1ncc(C(=O)OC)cc1Oc1ccccc1-2,102%
5,C/C(=N\NC(N)=S)C(C)(C)O,99.7%
6,COc1ccc(-c2cc(/C=C/C(=O)c3ccc(N)cc3)[nH]n2)cc1OC,5.98% (active)
7,Nc1c(C(=O)NC2CCCCC2)sc2nc3c(cc12)C(=O)CCC3,91.8%
8,CC(=O)n1nc(C(=O)OC(C)(C)C)c2cc(F)c(F)cc21,90%
9,Nc1ccc2c(c1)Cc1cc(N)c(Cl)cc1-2,108%
10,Cc1ccc2c3c(cccc13)-c1ccccc1C2=O,54.4%
11,Nc1cc(O)cc(O)c1,99.7%
12,Fc1ccc(Nc2ccnc(N3CCN(c4ccnc5cc(Cl)ccc45)CC3)n2)cc1,42.1%
13,N/C(=N\O)c1cn(C2OC(CO)C(O)C2O)c2ncnc(N)c12 (stereo not drawn),-24.2% (active)
14,COc1ccc(-c2nsc3c2NC(=O)CC3c2cccc(Cl)c2)cc1 (stereo not drawn),34.6%
15,CCCCCc1cc[n+](CC(=O)c2ccc(Cl)cc2)cc1,73.4%
16,CC1(C)Cc2c(cn(Cc3ccccc3)c2-c2ccccc2)-c2oncc21,105%
17,CCc1nn2c(-c3cc(OC)c(OC)c(OC)c3)c(-c3cc(OC)c(OC)c(OC)c3)nc2s1,100%
18,CC1=CC2OC34COC3CC(OC(=O)C(F)(F)F)C4(C)C2(C)CC1 (stereo not drawn),105%
19,O=[N+]([O-])c1ccc(-c2nc(Cl)c3c(n2)CCCC3)o1,96.5%
